Experimental data: PubChem BioAssay AID493185 (National Center for Advancing Translational Sciences (NCATS), 2011)
A number with no mark means an inactive call. Activity calls are given as the source filed them. Calls come from the whole dose curve; as a rule, active = well fitted activation curve with a large enough effect; inconclusive = small, poorly fitted or top-dose-only effect; inactive = no such curve, though single readings can be large or run the other way.

experiment: Counterscreen for Identifying a Potential Treatment of Ataxia-Telangiectasia: Hit Validation; details: cell-free AlphaLISA/AlphaScreen artifact counterscreen, PBS only, no cells; series mostly up to 76.9 µM; activation: at the top concentration; for activation: 0% is about no effect
Outline: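 Cell-free AlphaLISA counterscreen: compounds (up to 76.7 uM final) in PBS with detection mix of anti-pKAP1 and anti-KAP1 antibodies on donor/acceptor beads plus lysis buffer, incubated 6 hr at 25C before AlphaScreen read.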
Potency is the fitted concentration of half-maximal effect.

| SMILES | activation [%] | Potency |
| --- | --- | --- |
| COc1ccc(CCNC2=NCCS2)cc1OC | 2.46 | – |
| CCC(C)N1C(=S)SC(C)(C)C1N(O)C(=O)NC1CCCCC1 (centres undefined) | -10.8 | – |
| CCNC(=S)N(CCc1c(C)[nH]c2ccccc12)Cc1cccnc1 | -1.64 | – |
| O=C(/C(=C/c1ccc(Cl)cc1)c1nc2ccccc2[nH]1)c1cccs1 | -3.28 | – |
| CCCCCCCCCn1ccc(=N)cc1 | -13.1 | – |
| O=C(O)CCCN1C(=O)/C(=C/C=C/c2ccco2)SC1=S | -43.4 | – |
| Cc1ccccc1OCC(=O)Nc1cccc(C(=O)O)c1 | 33.8 | – |
| COc1ccccc1OC(=O)Nc1ccc(Cl)cc1 | – | 6.54 µM (active) |
| CC(C)Nc1nc(Oc2ccc(=O)n(-c3ccccc3)n2)nc(N(C)C)n1 | 4.51 | – |
| O=C(CSc1ccccn1)N/N=C/C=C/c1ccccc1 | 4.51 | – |
| COc1ccc2nc(C)cc(Nc3ccc(C(=O)O)cc3)c2c1 | 11.5 | – |
| COc1ccc2c(c1)cc(C(=O)N[C@H](C(=O)N1CCC(C(=O)O)CC1)C(C)C)n2C | -23.1 | – |
| CCCN1CN(c2ccccc2)C(=S)N(c2ccccc2)C1 | -2.26 | – |
| COc1ccc(C(=O)N2CCCC2(C#N)c2ccccc2)cc1[N+](=O)[O-] (centres undefined) | -8.2 | – |
| CCOC(=O)NC(C(Cl)(Cl)Cl)S(=O)(=O)c1ccccc1 (centres undefined) | -9.77 | – |
| CN(Cc1ccccc1)C(=O)c1cccc(N2C(=O)C3CC=CCC3C2=O)c1 (centres undefined) | 1.54 | – |
| CCN(CC)S(=O)(=O)c1ccc(Cl)c(NC(=O)CCCCl)c1 | 6.77 | – |
| COc1ccc(C(=O)/C=C/C(=O)N(CC(=O)NC2CCCCC2)Cc2ccccc2)c(O)c1 | 3.76 | – |
| CNC(=O)Cc1csc2ccc(C)cc12 | 3.28 | – |
| COc1ccc(C2c3ccc(O)cc3Oc3ncn(CC(C)C)c(=N)c32)cc1 (centres undefined) | -3.76 | – |

| SMILES | activation [%] | Potency |
| --- | --- | --- |
| O=C(C[n+]1cccc2ccccc21)c1ccc(NC(=O)c2ccccc2)cc1 | -3.85 | – |
| COC(=O)c1ccncc1C(=O)Nc1ccc(Oc2ncc(C(F)(F)F)cc2Cl)cc1 | -5.74 | – |
| COc1ccc(-c2nc3n(c2C)Cc2ccccc2-3)cc1 | – | 32.8 µM (active) |
| CCOc1ccccc1CNC(=O)Cn1c(=O)oc2ccccc21 | -17.7 | – |
| CC(=O)c1ccc([N+](=O)[O-])c(CS(=O)(=O)c2ccc(Cl)cc2)c1 | -4.51 | – |
| COc1cccc(CNC(=O)C(CC(C)C)NC(=O)c2ccccc2C)c1 (centres undefined) | 0 | – |
| CCc1ccc(NC(=O)N[C@H](C(=O)O)C(C)CC)cc1 (some centres undefined) | -7.69 | – |
| C/C=C\C=C/C(=O)Nc1cccc(C2=NOC3(C2)C[C@@H](C(N)=O)N(C(=O)COc2ccc(Cl)cc2)C3)c1 (some centres undefined) | -11.5 | – |
| Cc1ccc(C(=O)N/C(=C\c2ccco2)C(=O)NC2CCS(=O)(=O)C2)cc1 (centres undefined) | -5.26 | – |
| CC(C)(C)n1nc2c(c1NC(=O)C1CC(=O)N(c3ccc(Cl)cc3)C1)CS(=O)(=O)C2 (centres undefined) | -0.82 | – |
| CCn1c2ccccc2c2c3ncc4cccn4c3ccc21 | – | 41.2 µM (active) |
| COc1ccc(-c2nn(C)c(=O)[nH]2)cc1 | 6.56 | – |
| COc1cc(/C=N/NC(=O)c2c(C)nc3ccc(Cl)cn23)cc(OC)c1OC | – | 58.2 µM (active) |
| CCS(=O)(=O)c1ccc(C(=O)Nc2ccccc2)c(Cl)c1Cl | 0.769 | – |
| CC(=O)Nc1ccc(NC2=C(Cl)C(=O)c3ccccc3C2=O)cc1 | -32.3 | – |
| O=C(O)c1ccc(/C=C/c2nc3ccccc3c(=O)[nH]2)cc1 | -12 | – |
| COc1cccc(C2C(C(N)=O)=C(C)Nc3nc(CCCO)nn32)c1 (centres undefined) | 9.02 | – |
| O=C(O)c1ccc(C2Nc3ccccc3C(=O)N2Cc2ccccc2)cc1 (centres undefined) | 27.8 | – |
| CCN(CC)c1ccc2c(Cl)c(Br)c(=O)oc2c1 | 48.9 | – |
